These results are taken from PubChem BioAssay (EPA / NIEHS).

Where “and” joins values, the source holds several entries; their conditions need not be identical. Equal entries are not always repeated. The source holds several records for some structures; these can differ, active in one and inactive in another. Calls of active or inactive are those of the source. Rule for the calls: active = hit-call score of the fitted dose curve at least 0.9, where 1 is the maximum; inactive = score below 0.9.

A short description of the assay: CCTE_Shafer_MEA_dev_per_burst_spike_percent: CCTE's Neural Network Formation Assay for Percent of Spikes in a Burst, Shafer Lab (AID 2284032). On the procedure: CCTE_Shafer_MEA_dev assay is conducted using Axion Biosystems 48 well microelectrode array (MEA) plates and Maestro recording system. Each well of the MEA plate contains a grid of 16 microelectrodes embedded in the culture surface. Electrically active cells, such as neurons, can be cultured over the electrodes, and electrical activity in these cells can be recorded extracellularly. The spontaneous firing of neurons is captured from each electrode on a microsecond timescale providing both temporally and spatially precise data. […] The CCTE_Shafer_MEA_dev assay uses primary cultures of rat cortical neurons. Recordings are made on days post-plating 5, 7, 9 and 12. As these cultures mature over time, neural networks develop functional activity and form cohesive networks in which electrical activity can be highly coordinated. CCTE_Shafer_MEA_dev_per_burst_spike_percent is 1 of 19 assay components of the CCTE_Shafer_MEA_dev assay. It measures the percentage of spikes (action potential firings) in a single-electrode burst (temporally-clustered group of spikes) as the total number spikes in bursts divided by the total number of spikes during a recording in a microelectrode array (MEA) using Axion Biosystems Maestro 768 channel amplifier with the AxIS adaptive spike detector. The percent of spikes in bursts is averaged across the actively bursting electrodes to report a well-mean value. To collapse across multiple recordings made on days post-plating 5, 7, 9 and 12, the trapezoidal area-under-the-curve of the component is calculated.Data from the assay component CCTE_Shafer_MEA_dev_per_burst_spike_percent was analyzed into 1 assay endpoint. This assay endpoint, CCTE_Shafer_MEA_dev_per_burst_spike_percent, was analyzed in the negative analysis fitting direction relative to DMSO as the negative control and baseline of activity. Using a type of functional reporter, gain or loss-of-signal activity can be used to understand electrical activity.
On the day prior to culture, each well was coated thoroughly with 150 uL of 0.05% polyethyleneimine (PEI, Sigma Cat P3143) in 50 mM HEPES (Sigma Cat H7523) at a pH of 8. The plate was incubated at 37C for one hour. PEI was rinsed out with 500 uL of sterile water three times. Plates were stored at 4C until the day of culture. This culture was plated at a seeding density of 1.5 x 10^5 cells/well on a 48-well MEA plate, prepared as described above. Cells were administered via a 25 uL media/laminin ([…]; Sigma Cat L2020-1MG) drop directly onto the microelectrode array, as adding the cells with the laminin results in better attachment than pre-coating with laminin. After 2 hours, an additional 475 uL of cortical media was added and the cells returned to the incubator. Exposure starts at day 0 of plating and is continued over twelve days of network development until the experiment is terminated. Cells are fed with fresh medium on DIV 5 and 9, following the recordings on those days. The entire volume of media in the well is exchanged and any vehicle or compound treatment is renewed. Complete details are found in OP-NHEERL/ISTD/SBB/TJS/2015-03-r0 (available on request, email shafer.tim@epa.gov). Measurement of the electrical activity is non-invasive, and recordings can be made from the same plate over multiple different days of the culture. In cortical neurons, this allows for the measurement of extracellular action potentials over the period during which networks form in the MEA plate.
As to `N#CN=C1SCCN1Cc1ccc(Cl)nc1`, the call was inactive.

With `C=C(C)CN(CC)c1c([N+](=O)[O-])cc(C(F)(F)F)cc1[N+](=O)[O-]`, the AC50 was 18.6 µM (active).

Regarding `CN/C(=N\[N+](=O)[O-])NCc1cnc(Cl)s1`, the outcome was inactive.

For the compound `CCSC(=O)N1CCCCCC1`, the outcome was inactive.

As to `CC1(C)C(C=C(Cl)Cl)C1C(=O)OC(C#N)c1cccc(Oc2ccccc2)c1` (configuration not stated), the concentration at half-maximal activity (AC50) is 10 µM (active) and the call was inactive.

Take `CCCN(CC)CC1COC2(CCC(C(C)(C)C)CC2)O1` (configuration not stated): the AC50 is 0.335 µM (active).

As for `CS(=O)(=O)c1cc(C(F)(F)F)ccc1C(=O)c1cnoc1C1CC1`, the result was inactive.

In the case of `CS(=O)(=O)c1ccc(C(=O)C2C(=O)CCCC2=O)c([N+](=O)[O-])c1`, the compound was classed as inactive.

Turning to `CCOC(=O)C(C)OC(=O)c1cc(Oc2ccc(C(F)(F)F)cc2Cl)ccc1[N+](=O)[O-]` (configuration not stated), the call was inactive.

As for `CO/N=C(/C1=NOCCO1)c1ccccc1Oc1ncnc(Oc2ccccc2Cl)c1F`, the half-maximal activity concentration (AC50) was 1.75 µM (active) and 1.24 µM (active).

As to `CCN(CC)c1nc(C)cc(OP(=S)(OC)OC)n1`, the AC50 was 30.9 µM (active).

For `CC(C)(C)C(=O)C(Oc1ccc(Cl)cc1)n1cncn1` (configuration not stated), the half-maximal activity concentration (AC50) is 41.3 µM (active).

As to `COC(=O)N(C(=O)N1CO[C@@]2(C(=O)OC)Cc3cc(Cl)ccc3C2=N1)c1ccc(OC(F)(F)F)cc1`, the AC50 is 23.1 µM (active).

Turning to `Cc1c(COC(=O)[C@@H]2[C@H](/C=C(\Cl)C(F)(F)F)C2(C)C)cccc1-c1ccccc1`, the concentration at half-maximal activity (AC50) was 1.65 µM (active) and 1.51 µM (active).

Consider `CCNC(=O)NC(=O)C(C#N)=NOC`, for which the compound was classed as inactive.

On to `COP(=O)(OC)O/C(C)=C/C(=O)N(C)C`, for which the result was inactive.

With `CCOP(=O)(OCC)Oc1nc(Cl)c(Cl)cc1Cl`, the half-maximal activity concentration (AC50) is 1.39 µM (active) and 15 µM (active); the outcome was inactive.

Turning to `COP(=S)(OC)Oc1ccc([N+](=O)[O-])c(C)c1`, the call was inactive.

For `O=C(Nc1ccccc1-c1ccc(Cl)cc1)c1cccnc1Cl`, the result was inactive and the half-maximal activity concentration (AC50) is 9.36 µM (active).

Take `O=C1C2CC=CCC2C(=O)N1SC(Cl)(Cl)Cl` (configuration not stated): the half-maximal activity concentration (AC50) was 16.7 µM (active) and 15.7 µM (active).

`CNC(=O)Oc1cccc2ccccc12`: the AC50 is 15 µM (active).

For the compound `CC1(C)C(C(=O)OC(C#N)c2cccc(Oc3ccccc3)c2)C1(C)C` (configuration not stated), the AC50 is 12.6 µM (active).

For `COP(=S)(OC)SCn1nnc2ccccc2c1=O`, the result was inactive.

As for `CC(C)=CC1C(C(=O)OCc2coc(Cc3ccccc3)c2)C1(C)C` (configuration not stated), the compound was called inactive.
